Reference: PubChem BioAssay (NCI)
This is part of a sample that, as a whole, favours compounds with a hit. Of some 83,000 tested, about 20% had one in any assay.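 The endpoint reported here, percent growth, reads 100 for growth as untreated, 0 for no net growth and -100 for all cells dead.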 Unmarked numbers belong to inactive results. Calls of active or inactive are those of the source. How the source made its calls: active means growth percent below 10; inactive means the rest.

How the values were obtained:
Test in all cases: NCI-60 one-dose screen, 48 h (100 = growth as untreated, 0 = no growth, -100 = all killed)
Settings in all cases: 10 µM unless noted
NCI-H23 lung = system: NCI-H23 lung
NCI-H226 lung = system: NCI-H226 lung
NCI-H322M lung = system: NCI-H322M lung
HOP-62 NSCLC = system: HOP-62 NSCLC
NCI-H460 lung = system: NCI-H460 lung
HOP-92 NSCLC = system: HOP-92 NSCLC
NCI-H522 lung = system: NCI-H522 lung
A549/ATCC NSCLC = system: A549/ATCC NSCLC
786-0 renal = system: 786-0 renal
COLO 205 colon = system: COLO 205 colon
DU-145 prostate = system: DU-145 prostate
K-562 leukemia = system: K-562 leukemia
MALME-3M melanoma = system: MALME-3M melanoma
MDA-MB-231 breast = system: MDA-MB-231 breast
RXF 393 renal = system: RXF 393 renal
SF-268 CNS = system: SF-268 CNS
SF-295 CNS = system: SF-295 CNS
SF-539 CNS = system: SF-539 CNS
UACC-257 melanoma = system: UACC-257 melanoma
M14 melanoma = system: M14 melanoma

S=c1sc2c(Cl)nc(-c3cccnc3)nc2n1-c1ccccc1
growth (NCI-H23 lung): 17.5%
growth (NCI-H226 lung): 85.2%
growth (NCI-H322M lung): 61%
growth (HOP-62 NSCLC): 27.8%
growth (NCI-H460 lung): 57.4%
growth (HOP-92 NSCLC): 25.3%
growth (NCI-H522 lung): -65.8% (active)
growth (A549/ATCC NSCLC): 79.9%
growth (786-0 renal): 35.4%
growth (COLO 205 colon): 80%
growth (DU-145 prostate): 27.4%
growth (K-562 leukemia): 0.869% (active)
growth (MALME-3M melanoma): 65.8%
growth (MDA-MB-231 breast): -11.7% (active)
growth (RXF 393 renal): -42.1% (active)
growth (SF-268 CNS): 14.6%
growth (SF-295 CNS): 96.1%
growth (SF-539 CNS): 6.15% (active)
growth (UACC-257 melanoma): 50%
growth (M14 melanoma): 33%

OCCn1cc(-c2nc(-c3c[nH]c4ncccc34)cs2)c2ccccc21
growth (NCI-H23 lung): 71.9%
growth (NCI-H226 lung): 58%
growth (NCI-H322M lung): 74.8%
growth (HOP-62 NSCLC): 74.7%
growth (NCI-H460 lung): 78.6%
growth (HOP-92 NSCLC): 58%
growth (NCI-H522 lung): 58.6%
growth (A549/ATCC NSCLC): 77.5%
growth (786-0 renal): 95.1%
growth (COLO 205 colon): 85.9%
growth (DU-145 prostate): 93.5%
growth (K-562 leukemia): 54.2%
growth (MALME-3M melanoma): 115%
growth (MDA-MB-231 breast): 66.4%
growth (RXF 393 renal): 82.4%
growth (SF-268 CNS): 84.1%
growth (SF-295 CNS): 81.1%
growth (SF-539 CNS): 88.5%
growth (UACC-257 melanoma): 93.1%
growth (M14 melanoma): 97.7%

Cc1cccc(CNc2c3ccccc3nc3ccccc23)c1
growth (NCI-H23 lung): 29.7%
growth (NCI-H226 lung): 40.6%
growth (NCI-H322M lung): 40.3%
growth (HOP-62 NSCLC): 40.4%
growth (NCI-H460 lung): 8.71% (active)
growth (HOP-92 NSCLC): 7.05% (active)
growth (NCI-H522 lung): 52.1%
growth (A549/ATCC NSCLC): 22.6%
growth (786-0 renal): 24.2%
growth (COLO 205 colon): -16.2% (active)
growth (DU-145 prostate): 33.9%
growth (K-562 leukemia): 1.88% (active)
growth (MALME-3M melanoma): 14.1%
growth (MDA-MB-231 breast): 38.7%
growth (RXF 393 renal): -1.71% (active)
growth (SF-268 CNS): 52%
growth (SF-295 CNS): 25.3%
growth (SF-539 CNS): 11.7%
growth (UACC-257 melanoma): 36.2%
growth (M14 melanoma): 22.8%

Fc1ccc(CNc2c3ccccc3nc3ccccc23)c(F)c1
growth (NCI-H23 lung): 42.8%
growth (NCI-H226 lung): 54.8%
growth (NCI-H322M lung): 49.2%
growth (HOP-62 NSCLC): 57.2%
growth (NCI-H460 lung): 20%
growth (HOP-92 NSCLC): -2.61% (active)
growth (NCI-H522 lung): 42.3%
growth (A549/ATCC NSCLC): 40.1%
growth (786-0 renal): 47.6%
growth (COLO 205 colon): 26.8%
growth (DU-145 prostate): 50.9%
growth (K-562 leukemia): 22.5%
growth (MALME-3M melanoma): 69.5%
growth (MDA-MB-231 breast): 44.4%
growth (RXF 393 renal): 34.5%
growth (SF-268 CNS): 68.6%
growth (SF-295 CNS): 40.4%
growth (SF-539 CNS): 32.4%
growth (UACC-257 melanoma): 68.9%
growth (M14 melanoma): 55.3%

Nc1nc(-c2ccc(Cl)cc2)nc2c1sc(=S)n2-c1ccccc1
growth (NCI-H23 lung): 48.8%
growth (NCI-H226 lung): 49.4%
growth (NCI-H322M lung): 45.7%
growth (HOP-62 NSCLC): 28.9%
growth (NCI-H460 lung): 9.12% (active)
growth (HOP-92 NSCLC): -19.3% (active)
growth (NCI-H522 lung): 56.4%
growth (A549/ATCC NSCLC): 23.9%
growth (786-0 renal): -52.9% (active)
growth (COLO 205 colon): 64.4%
growth (DU-145 prostate): 56.1%
growth (K-562 leukemia): 41.1%
growth (MALME-3M melanoma): -15.9% (active)
growth (MDA-MB-231 breast): 34.7%
growth (RXF 393 renal): -2.61% (active)
growth (SF-268 CNS): 40.7%
growth (SF-295 CNS): 16.4%
growth (SF-539 CNS): -20.7% (active)
growth (UACC-257 melanoma): 59.9%
growth (M14 melanoma): 68.1%

Cc1sc2nc(NCCc3c[nH]c4ccc(Cl)cc34)[nH]c(=O)c2c1C
growth (NCI-H23 lung): 61.6%
growth (NCI-H226 lung): 70.6%
growth (NCI-H322M lung): 61.2%
growth (HOP-62 NSCLC): 34.7%
growth (NCI-H460 lung): 18.6%
growth (HOP-92 NSCLC): 46%
growth (NCI-H522 lung): -23.9% (active)
growth (A549/ATCC NSCLC): 0.107% (active)
growth (786-0 renal): 56.5%
growth (COLO 205 colon): 22.3%
growth (DU-145 prostate): 62.2%
growth (K-562 leukemia): 22.3%
growth (MALME-3M melanoma): 60.2%
growth (MDA-MB-231 breast): 31.1%
growth (RXF 393 renal): 7.63% (active)
growth (SF-268 CNS): 15.5%
growth (SF-295 CNS): 50.7%
growth (SF-539 CNS): 40.1%
growth (UACC-257 melanoma): 32.6%
growth (M14 melanoma): 26.5%

CCCCC1=C(P(=O)(O)O)N[C@H](C(=O)O)CS1
growth (NCI-H23 lung): 97.5%
growth (NCI-H226 lung): 95.5%
growth (NCI-H322M lung): 73.8%
growth (HOP-62 NSCLC): 89.4%
growth (NCI-H460 lung): 107%
growth (HOP-92 NSCLC): 89.5%
growth (NCI-H522 lung): 83.2%
growth (A549/ATCC NSCLC): 92%
growth (786-0 renal): 95.1%
growth (COLO 205 colon): 108%
growth (DU-145 prostate): 104%
growth (K-562 leukemia): 93.1%
growth (MALME-3M melanoma): 96.3%
growth (MDA-MB-231 breast): 90.6%
growth (RXF 393 renal): 93.5%
growth (SF-268 CNS): 98.6%
growth (SF-295 CNS): 85.9%
growth (SF-539 CNS): 93.1%
growth (UACC-257 melanoma): 86.6%
growth (M14 melanoma): 92.7%

CCCC/C=C/[C@@H]1C[C@H]1CCO
growth (NCI-H23 lung): 102%
growth (NCI-H226 lung): 91.5%
growth (NCI-H322M lung): 92.1%
growth (HOP-62 NSCLC): 90.5%
growth (NCI-H460 lung): 105%
growth (HOP-92 NSCLC): 96.5%
growth (NCI-H522 lung): 78.3%
growth (A549/ATCC NSCLC): 96.7%
growth (786-0 renal): 99.5%
growth (COLO 205 colon): 100%
growth (DU-145 prostate): 116%
growth (K-562 leukemia): 103%
growth (MALME-3M melanoma): 93.6%
growth (MDA-MB-231 breast): 99.2%
growth (RXF 393 renal): 108%
growth (SF-268 CNS): 104%
growth (SF-295 CNS): 98.2%
growth (SF-539 CNS): 103%
growth (UACC-257 melanoma): 91.5%
growth (M14 melanoma): 98.9%
